Whole data set: some 81,000 sequences, median “one-hybrid fitness for binding parS DNA” near -0.17, cut for the highest 2% near 0.51. Only a selection was taken, and the highest values are over-represented in it overall. Bounds are passed on as bounds.

The labels stand for the following.
B1: Caulobacter ParB omega fusion; a variant is named by its letters at X, in order, B8GW30 (parent)
chain: MESVVVGEPGMSEGRRGLGRGLSALLGEVDAAPAQAPGEQLGGSREAPIEILQRNPDQPRRTFREEDLEDLSNSIREKGVLQPILVRPSPDTAGEYQIVAGERAWRAAQRAGLKTVPIMVRELDDLAVLEIGIIENVQRADLNVLEEALSYKVLMEKFERTQENIAQTIGKSXSHVANXMRLLXLPDEVQSYLVSGELTAXHARAIAAAADPVALAKQIIEGGLSVRETEALARKAPNLSAGKSKGGRPPRVKDTDTQALESDLSSVLGLDVSIDHRGSTGTLTITYATLEQLDDLCNRLTRGI

The variants in this experiment derive from B1. The experiment in a line: one-hybrid fitness for binding parS DNA (scaled: cognate 1, non-cognate 0); higher = stronger binding. The conditions noted are these: with parS DNA site. In short, it runs like this: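 Pre- and post-selection plasmids were Illumina-sequenced, three replicate libraries were pooled, and any variant with under 10 reads was removed. The libraries were Caulobacter ParB with four specificity codons randomised, selected in E. coli USO through a HIS3 reporter whose site is 19 bp from the promoter. Cells grew 48 hours at 37°C on M9 without histidine, with 0.1 mM IPTG and 5 mM 3-AT. Fitness is the log change in variant-to-wild-type read ratio, rescaled against cognate and non-cognate.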
Consider RVKS, for which the “one-hybrid fitness for binding parS DNA” value amounted to 0.831.
The figure for RVKH is not above 0.2.
To RVVN belongs 0.41; to RVVS, 1.03; to RVVD, not above 0.2.
Consider EWSG, for which the “one-hybrid fitness for binding parS DNA” value is not above 0.2.
The figure for QKNH is not above 0.2; for APDA it is not above 0.2.
To DTGA belongs not above 0.2; to DFGA, not above 0.2.
The figure for RMGA is 0.573; for RFGA it is 0.531.
Take RPGA: the “one-hybrid fitness for binding parS DNA” value was not above 0.2.
The figure for DMGA is not above 0.2; for RWGA it is 0.386.
To RTGA belongs 0.679; to ETGA, not above 0.2.
To PFGA belongs not above 0.2; to RCGA, 0.653.
Take NTKT: the “one-hybrid fitness for binding parS DNA” value was not above 0.2.
Consider QYPA, for which the “one-hybrid fitness for binding parS DNA” value was not above 0.2.
To WNKI belongs not above 0.2.
The figure for DLGA is not above 0.2; for RLGA it is 0.617.
To RNGA belongs 0.496; to REGA, not above 0.2.
As to RAGA, the “one-hybrid fitness for binding parS DNA” value is 0.595.
For the variant DAGA, the “one-hybrid fitness for binding parS DNA” value was not above 0.2.
The figure for NLGA is not above 0.2; for RSGA it is 0.597; for RHGA it is 0.546.
To VGER belongs not above 0.2.
The figure for ETLC is not above 0.2.
Take ETVR: the “one-hybrid fitness for binding parS DNA” value was not above 0.2.
The figure for LAFP is not above 0.2.
The figure for GGRS is not above 0.2.
To KQSE belongs not above 0.2; to PDSM, not above 0.2; to LRGD, not above 0.2.
RLEC: the “one-hybrid fitness for binding parS DNA” value stood at 0.947.
As for RLER, the “one-hybrid fitness for binding parS DNA” value is not above 0.2.
To RKEC belongs 0.893.
The figure for RMEN is 0.369.
The figure for RCEC is 0.866; for RMEC it is 0.878; for RMEH it is not above 0.2.
Turning to RKEI, the “one-hybrid fitness for binding parS DNA” value is not above 0.2.
For the variant RKEQ, the “one-hybrid fitness for binding parS DNA” value was not above 0.2.
To RPEC belongs not above 0.2.
To RDEC belongs not above 0.2; to RLEI, not above 0.2; to LRQY, not above 0.2.
To VQGR belongs not above 0.2; to HFMV, not above 0.2; to TEEC, not above 0.2.
As for FLDS, the “one-hybrid fitness for binding parS DNA” value was not above 0.2.
Consider HFDS, for which the “one-hybrid fitness for binding parS DNA” value was not above 0.2.
For the variant QTWK, the “one-hybrid fitness for binding parS DNA” value was not above 0.2.
With CLLK, the “one-hybrid fitness for binding parS DNA” value is not above 0.2.
In the case of TGRC, the “one-hybrid fitness for binding parS DNA” value is not above 0.2.
To RAER belongs not above 0.2; to RAEC, 0.807.
To RHEQ belongs 0.223; to RIEC, 0.791.
RHEC: the “one-hybrid fitness for binding parS DNA” value was 0.851.
The figure for RHEF is not above 0.2.
Take RIER: the “one-hybrid fitness for binding parS DNA” value was not above 0.2.
To RREP belongs not above 0.2.
To RREC belongs 0.731; to RREH, not above 0.2.
RIEY: the “one-hybrid fitness for binding parS DNA” value was found to be 0.338.
Turning to RAEM, the “one-hybrid fitness for binding parS DNA” value is 0.246.
The figure for GGWR is not above 0.2; for ITFG it is not above 0.2; for ITHW it is not above 0.2.
KYTR: the “one-hybrid fitness for binding parS DNA” value was not above 0.2.
Consider QQLK, for which the “one-hybrid fitness for binding parS DNA” value was not above 0.2.
To YTGV belongs not above 0.2.
The figure for RTEY is 0.414.
The figure for RSED is not above 0.2.
On to RSEC, for which the “one-hybrid fitness for binding parS DNA” value stood at 0.739.
The figure for RSEN is 0.333; for RTEK it is not above 0.2; for RFEI it is not above 0.2.
To RFEC belongs 0.727.
The figure for RTEC is 0.874; for NFEC it is not above 0.2.
In the case of YRPK, the “one-hybrid fitness for binding parS DNA” value is not above 0.2.
To DVSL belongs not above 0.2; to PMLT, not above 0.2; to QLTV, not above 0.2.
To RLQW belongs 0.245; to SPHY, not above 0.2; to KVAV, not above 0.2.
The figure for NKDH is not above 0.2.
Consider AYAS, for which the “one-hybrid fitness for binding parS DNA” value was not above 0.2.
To MADT belongs not above 0.2.
To LSCT belongs not above 0.2; to NASA, not above 0.2; to RTSA, 0.591.
To DASA belongs not above 0.2; to RPSA, not above 0.2.
With RASA, the “one-hybrid fitness for binding parS DNA” value amounted to 0.595.
With RWSA, the “one-hybrid fitness for binding parS DNA” value was found to be 0.429.
The figure for RGSA is 0.399; for DTSA it is not above 0.2.
RCSA: the “one-hybrid fitness for binding parS DNA” value is 0.575.
To RSSA belongs 0.583; to RDSA, not above 0.2; to NTSA, not above 0.2.
The figure for CEWG is not above 0.2; for PPVE it is not above 0.2; for RGTE it is not above 0.2.
In the case of VPLK, the “one-hybrid fitness for binding parS DNA” value is not above 0.2.
The figure for LSLN is not above 0.2; for KMRA it is not above 0.2.
The figure for APLY is not above 0.2; for YCRA it is not above 0.2; for PHDR it is not above 0.2.
For INAG, the “one-hybrid fitness for binding parS DNA” value is not above 0.2.
DLSA: the “one-hybrid fitness for binding parS DNA” value is not above 0.2.
To RHSA belongs 0.515.
Take DHSA: the “one-hybrid fitness for binding parS DNA” value is not above 0.2.
RLSA: the “one-hybrid fitness for binding parS DNA” value came to 0.587.
To SFSA belongs not above 0.2.
Turning to RESA, the “one-hybrid fitness for binding parS DNA” value was not above 0.2.
As for CFSA, the “one-hybrid fitness for binding parS DNA” value is not above 0.2.
For RFSA, the “one-hybrid fitness for binding parS DNA” value was 0.572.
The figure for RMSA is 0.59; for NMSA it is not above 0.2; for QQWL it is not above 0.2.
To HSTQ belongs not above 0.2; to QIPS, not above 0.2; to NIHV, not above 0.2.
As to LAFG, the “one-hybrid fitness for binding parS DNA” value is not above 0.2.
For the variant NNTV, the “one-hybrid fitness for binding parS DNA” value is not above 0.2.
To SRTI belongs not above 0.2; to LHLI, not above 0.2.
To FTFT belongs not above 0.2; to RKAK, not above 0.2.
To RKAR belongs not above 0.2.
RKFD: the “one-hybrid fitness for binding parS DNA” value was not above 0.2.
As to RKFH, the “one-hybrid fitness for binding parS DNA” value was 0.211.
In the case of RKFT, the “one-hybrid fitness for binding parS DNA” value was found to be 0.771.
The figure for RKAT is 0.818; for TVYC it is not above 0.2.
The figure for QLDE is not above 0.2.
With GTYL, the “one-hybrid fitness for binding parS DNA” value was not above 0.2.
To RKHA belongs 0.67; to RKQA, 0.712.
The figure for RKYA is 0.579; for NKHA it is not above 0.2; for RKSA it is 0.717.
Regarding RKPA, the “one-hybrid fitness for binding parS DNA” value amounted to 0.223.
Consider RKIA, for which the “one-hybrid fitness for binding parS DNA” value stood at 0.451.
